According to PubChem BioAssay (NCATS):
Several values for one entry are separate records, joined by “and”; a condition that tells them apart may be missing. Equal values may be shown once. Inconclusive results are not listed. Activity calls are given as the source filed them. Unless noted, no rule for the calls is given here.

What was measured:
[1] = qHTS Assay for Identifying Gametocytocidal Compounds (AID 743244; active = well fitted curve in the direction sought with a large enough effect; an effect the other way counts as inactive or inconclusive;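 also: % is scaled to controls: 0 for no effect and ±100 for the full control effect; actives lower the fluorescent signal which means gametocytes are killed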); details: P. falciparum 3D7 stage III-V gametocytes, alamarBlue, 72 h; max response: stronger effect = lower value
In short: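 In this qHTS viability screen, late-stage 3D7 gametocytes are incubated with compound for 72 h, then with alamarBlue for 24 h; reduced resorufin fluorescence marks killing.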

[2] = qHTS profiling for inhibitors of Plasmodium falciparum (3D7) proliferation (AID 743322);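 also: infected erythrocytes exposed to compound for 72 h before lysis; 100% = DMSO vehicle wells and 0% = 0.29 µM artemisinin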; details: P. falciparum 3D7 proliferation; at 28.7 µM (top of the series) unless noted
In short: (§1)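 Erythrocytes infected with P. falciparum (0.3% parasitemia, 2.5% hematocrit) incubated with compounds 72 h at 37 C, 5% CO2. Lysis with saponin/Triton buffer containing SYBR Green I, overnight at room temperature in the dark; DNA fluorescence (485/535 nm) normalised to 0.29 uM artemisinin and DMSO.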

[3] = qHTS profiling for inhibitors of Plasmodium falciparum (DD2) proliferation (AID 743323); details: lower = more inhibition; at 28.7 µM (top of the series) unless noted
In short: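 Parasite DNA quantified by SYBR Green fluorescence (ex 485, em 535 nm) after saponin/Triton lysis and overnight dark incubation. Cultures: 0.3% parasitemia, 2.5% hematocrit, 72 h, 37 C; data scaled between DMSO and 0.29 uM artemisinin.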

[4] = qHTS profiling for inhibitors of Plasmodium falciparum (HB3) proliferation (AID 743324; active = well fitted curve in the direction sought with a large enough effect; an effect the other way counts as inactive or inconclusive;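 also: 100% = DMSO vehicle wells and 0% = artemisinin-treated control wells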); details: Plasmodium falciparum HB3 blood-stage proliferation; at 28.7 µM (top of the series) unless noted
In short: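 P. falciparum HB3 grown in erythrocytes (0.3% parasitemia, 2.5% hematocrit final) with compound for 72 h at 37 C, 5% CO2. Parasite DNA detected by SYBR Green after saponin/triton lysis overnight; normalized to 0.29 uM artemisinin and DMSO.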

[5] = qHTS profiling of the MIPE4 collection as inhibitors of Plasmodium falciparum (3D7) proliferation (AID 743344);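 also: scaled between DMSO vehicle wells and 0.29 µM artemisinin as full inhibition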; details: P. falciparum 3D7 in erythrocytes, SYBR Green DNA fluorescence, 72 h; at 28.5 µM (top of the series) unless noted
In short: as §1

[6] = qHTS profiling of the MIPE4 collection as inhibitors of Plasmodium falciparum (DD2) proliferation (AID 743345); details: P. falciparum Dd2 in erythrocytes, SYBR Green DNA, 72 h; at 28.5 µM (top of the series) unless noted
In short: as §1

[7] = qHTS profiling of the MIPE4 collection as inhibitors of Plasmodium falciparum (HB3) proliferation (AID 743347);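 also: plate controls were DMSO vehicle wells for no effect and artemisinin wells for full effect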; details: P. falciparum HB3 in erythrocytes, SYBR Green DNA, 72 h; at 28.5 µM (top of the series) unless noted
In short: as §1

[8] = Cell Proliferation Assay Versus the ED40515 IL2 Dependent ATL cell lines (AID 1053195; calls by dose curve); details: ED40515 IL2-dependent ATL cells
In short: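 IL2-dependent ED40515 ATL cells grown with IL2, 1000 cells/well in phenol red-free RPMI + 5% FBS, exposed 48 hours at 37C. Viability by CellTiter-Glo luminescence after 15 min at RT; 9.2 uM bortezomib as control.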

[9] = High-throughput drug toxicity screening in the BPDCN cell line Gen2.2 (AID 1224824); details: Gen2.2 BPDCN cells; at 45.8 µM (top of the series) unless noted;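 also: cells exposed to compounds for 48 h before reading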
In short: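 Gen2.2 cells (500/well) in phenol red-free RPMI with 10% FBS were exposed to compounds for 48 h at 37 °C, 5% CO2. Viability was read by CellTiter-Glo luminescence and normalized to DMSO (100%) and 9.2 uM bortezomib (0%).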

[10] = High-throughput drug toxicity screening in the BPDCN cell line Cal-1 (AID 1224825); details: Cal-1 BPDCN cell viability, qHTS; at 45.8 µM (top of the series) unless noted
In short: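 Cal-1 cells, 500 per well in phenol-red-free RPMI with 10% FBS, exposed to compounds for 48 hours at 37C, 5% CO2. Viability read by CellTiter-Glo luminescence; percent activity normalized to DMSO (100%) and 9.2 uM bortezomib final (0%).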

[11] = qHTS assay for measurement of the activity of small molecule inhibitors on Zika virus induced Caspase-3 activity in human iPSC derived neural progenitor cells (hNPCs) (AID 1224857; active = well fitted curve in the direction sought with a large enough effect; an effect the other way counts as inactive or inconclusive; also: % of control where 0% means no effect; nearly all actives have a fitted effect of over 65% in size)
In short: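 In medium with heparin 2 ug/ml and cyclopamine 2 uM, hNPCs (350 cells/well) received compound for one hour and then Zika virus at 2 FFU/cell; caspase activity was measured by Caspase-Glo 3/7 luminescence 6 h post-infection.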

[12] = qHTS assay for measurement of the activity of small molecule inhibitors on Zika virus induced Caspase-3 activity in human astrocytoma cells (AID 1224859; active = well fitted curve in the direction sought with a large enough effect; an effect the other way counts as inactive or inconclusive;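 also: plate controls were ZIKV-infected untreated cells for no effect and uninfected cells for full effect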)
In short: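 A cell-based luminescent caspase-3/7 assay used SNB-19 cells infected with ZIKV (2 FFU/cell) for 6 h following 1 h compound pretreatment.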

[13] = qHTS Screen of the MIPE 4.0 Collection Against Ewings Sarcoma (RDES) (AID 1259252; active = well fitted curve in the direction sought with a large enough effect; an effect the other way counts as inactive or inconclusive; also: nearly all actives have a fitted effect of over 35% in size; also: potency is read from the fitted curve at half-maximal effect)
In short: (§2)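 Viability screen: 48 h incubation at 37C, 95% humidity, 5% CO2 with serially titrated compound, followed by CellTiter-Glo readout.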

[14] = qHTS Screen of the MIPE 4.0 Collection Against Ewings Sarcoma (TC71) (AID 1259253; active = well fitted curve in the direction sought with a large enough effect; an effect the other way counts as inactive or inconclusive; also: nearly all actives have a fitted effect of over 40% in size; also: potency is read from the fitted curve at half-maximal effect)
In short: as §2

[15] = qHTS Screen of the MIPE 4.0 Collection Against Ewings Sarcoma (EW8) (AID 1259255; active = well fitted curve in the direction sought with a large enough effect; an effect the other way counts as inactive or inconclusive; also: nearly all actives have a fitted effect of over 35% in size; also: potency is read from the fitted curve at half-maximal effect;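 as to viability: 100% = DMSO-treated cells and 0% = medium-only wells without cells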)
In short: as §2

[16] = qHTS profiling of the MIPE4 collection as inhibitors of Plasmodium falciparum (DD2) proliferation (Rep 2) (AID 743346); details: P. falciparum Dd2 in erythrocytes, SYBR Green DNA, 72 h; at 28.5 µM (top of the series) unless noted
In short: as §1

[17] = target: Hexokinase-4 (Homo sapiens) + Glucokinase regulatory protein (Homo sapiens) (UniProt P35557+Q14397); assay: qHTS assay for inhibitors of recombinant human GCK-GKRP interaction: HTRF assay (AID 743207; active = well fitted curve in the direction sought with a large enough effect; an effect the other way counts as inactive or inconclusive;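 also: 0% = DMSO with GCK present and -100% = DMSO wells lacking GCK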)
Sequence of Hexokinase-4 (Homo sapiens) + Glucokinase regulatory protein (Homo sapiens) (P35557 whole entry, looked up): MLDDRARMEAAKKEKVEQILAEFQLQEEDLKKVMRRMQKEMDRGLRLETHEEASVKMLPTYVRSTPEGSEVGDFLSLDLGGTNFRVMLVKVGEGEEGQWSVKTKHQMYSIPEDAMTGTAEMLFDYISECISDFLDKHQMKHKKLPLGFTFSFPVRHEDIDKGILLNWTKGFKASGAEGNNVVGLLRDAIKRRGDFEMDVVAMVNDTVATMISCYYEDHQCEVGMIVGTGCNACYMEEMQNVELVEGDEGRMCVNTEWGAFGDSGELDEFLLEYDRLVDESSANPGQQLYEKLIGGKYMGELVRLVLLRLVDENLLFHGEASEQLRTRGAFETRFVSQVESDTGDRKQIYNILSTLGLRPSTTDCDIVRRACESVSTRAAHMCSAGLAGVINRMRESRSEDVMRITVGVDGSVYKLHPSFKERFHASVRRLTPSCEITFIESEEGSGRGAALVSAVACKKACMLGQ
Sequence of Hexokinase-4 (Homo sapiens) + Glucokinase regulatory protein (Homo sapiens) (Q14397 whole entry, looked up): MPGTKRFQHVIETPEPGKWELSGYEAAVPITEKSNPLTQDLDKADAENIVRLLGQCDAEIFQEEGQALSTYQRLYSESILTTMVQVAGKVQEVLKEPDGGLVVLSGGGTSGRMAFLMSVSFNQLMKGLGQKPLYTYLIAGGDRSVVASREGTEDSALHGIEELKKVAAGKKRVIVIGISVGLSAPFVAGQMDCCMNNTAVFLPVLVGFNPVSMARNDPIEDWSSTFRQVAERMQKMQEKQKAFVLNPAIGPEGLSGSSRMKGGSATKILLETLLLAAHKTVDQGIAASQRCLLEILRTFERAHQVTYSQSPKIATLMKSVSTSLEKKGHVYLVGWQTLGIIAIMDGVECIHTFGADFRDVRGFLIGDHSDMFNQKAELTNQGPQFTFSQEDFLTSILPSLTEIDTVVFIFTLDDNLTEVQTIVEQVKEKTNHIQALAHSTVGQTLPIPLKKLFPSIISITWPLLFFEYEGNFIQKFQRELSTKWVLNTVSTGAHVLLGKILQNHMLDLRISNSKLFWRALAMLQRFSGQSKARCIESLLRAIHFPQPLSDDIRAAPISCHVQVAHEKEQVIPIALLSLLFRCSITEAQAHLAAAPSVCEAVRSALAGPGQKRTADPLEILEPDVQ
In short: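 GST-GCK and FLAG-GKRP (5 nM each) were combined with 2 uM S6P in pH 7.1 Hepes/MgCl2/KCl/DTT buffer, then compound and anti-FLAG XL665/anti-GST K antibodies were added. After 60 min at room temperature, HTRF 665/615 nm emission was read.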

[18] = qHTS assay for cell viability of HEK293 cells (AID 743288; active = well fitted curve in the direction sought with a large enough effect; an effect the other way counts as inactive or inconclusive; also: % is scaled to controls: 0 for no effect and ±100 for the full control effect; nearly all actives have a fitted effect of over 50% in size); details: ATP luminescence (CellTiter-Glo), 18 h; max response: stronger effect = lower value
In short: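 Parental HEK293 cells were seeded at 2,000 cells/well, rested at least 5 h at 37 C, then exposed to compounds in DMSO for 18 h at 37 C. Viability was read as ATP-dependent luciferase luminescence after 30 min at room temperature.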

[19] = qHTS assay for cell viability of the p53RE-bla HCT-116 cell line (AID 743292; active = well fitted curve in the direction sought with a large enough effect; an effect the other way counts as inactive or inconclusive; also: % is scaled to controls: 0 for no effect and ±100 for the full control effect; nearly all actives have a fitted effect of over 55% in size)
In short: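 CellSensor p53RE-bla HCT-116 cells, 4,000/well, preincubated 5 h at 37 C, then exposed to compounds in DMSO for 16 h at 37 C. Viability read as CellTiter-Glo luminescence (intracellular ATP) after 30 min at room temperature.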

[20] = Cell Proliferation Assay Versus the ED40515 IL2 Independent ATL cell lines (AID 1053194; calls by dose curve); details: ED40515 IL2-independent ATL cells
In short: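 Log-phase ED40515 cells grown without IL-2, 1000 cells/well in phenol red-free RPMI with 5% FBS, exposed to drugs 48 h at 37C. Viability read as CellTiter-Glo luminescence after 15 min at RT; DMSO and 9.2 uM bortezomib as controls.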

Compound | max response [1] | remaining parasite growth % (stronger effect = lower value) [2] | activity, percent of control [3] | remaining proliferation (% of control), lower = more inhibition [4] | parasite growth, % of DMSO control [5] | parasite growth remaining, % of DMSO control (lower = more inhibition) [6] | growth, % of control [7] | Potency [8] | cell viability, % of control (lower = more cytotoxic) [9] | viability (% of control) [10] | Potency [11] | Potency [12] | Potency [13] | Potency [14] | Potency [15] | parasite growth, % of control (lower = inhibition) [16] | outcome [17] | max response [18] | Potency [19] | Potency [20]
S=C(NCc1ccc2c(c1)OCO2)N1CCN(c2ncnc3c2oc2ccccc23)CC1 | -9.54% (inactive) | 75.4% | 87.1% | 28.7% | 20.8% [at 57.5 µM] | 66.7% [at 57.5 µM] | 30.4% [at 57.5 µM] | 0.0662 µM (active) | 387% [at 92.2 µM] | 56.7% [at 92.2 µM] | inactive | inactive | 1.91 µM (active) | 7.62 µM (active) | 4.81 µM (active) | – | – | – | – | –
NC(=O)C1CCCc2c1[nH]c1ccc(Cl)cc21 (stereo not drawn) | 9.85% (inactive) | 100% | 94.6% | 95% | 92% | 112% | 106% | 33.2 µM (active) | 67% | 67.2% | inactive | inactive | 6.62 µM (active) | – | inactive | 145% | – | – | – | –
COc1cc(Nc2ncc3c(n2)-c2ccc(Cl)cc2C(c2c(F)cccc2OC)=NC3)ccc1C(=O)O | -8.12% (inactive) | 89.5% | 78.1% | 61.2% | 24.7% | 69.6% | 30.2% | 0.0066 µM (active) | 24.8% | 28.7% | inactive | inactive | – | 1.87 µM (active) | 0.0743 µM (active) | – | – | – | – | –
O=NN(CCCl)C(=O)NCCCl | 10.6% (inactive) and 5.39% (inactive) | – | – | – | – | – | – | – | 114% | 103% | inactive | inactive | inactive | inactive | inactive | – | inactive | -8.57% (inactive) | inactive | –
COc1cc2nccc(Oc3ccc(NC(=O)NC4CC4)c(Cl)c3)c2cc1C(N)=O | – | 63.1% | 67.5% | 30.9% | 17.7% | 70.8% | 19.2% | 20.9 µM (active) | 10.1% | 5.43% | inactive | – | 0.833 µM (active) | 1.05 µM (active) | 0.469 µM (active) | 30.6% | – | – | – | –
COc1ccc(COc2cc3oc(=O)c4cc(C(C)O)ccc4c3cc2OC)cc1 (stereo not drawn) | 29.9% (inactive) | 75.7% | 22% | 74.7% | 39.5% | 77.1% | 46.1% | 18.7 µM (active) | 14.7% | 33.4% | inactive | inactive | 13.2 µM (active) | 23.5 µM (active) | 20.9 µM (active) | – | – | – | – | –
C[C@H](NC(=O)Cc1cc(F)cc(F)c1)C(=O)N[C@@H]1C(=O)N(C)c2ccccc2-c2ccccc21 | – | 7.69% | 7.48% | 6.09% | 10.3% | 12.1% | 3.07% | 20.9 µM (active) | 176% | 43.1% | inactive | inactive | 8.33 µM (active) | 10.5 µM (active) | 11.8 µM (active) | 12.3% | – | – | – | –
O=C(C1CC1)N1CC[C@@H](Cn2c(-c3ccc(-c4ccc5occc5c4)cc3)nc3cnccc32)C1 | -18.8% (inactive) | 74.3% | 74.7% | 55.2% | 35% | 78.6% | 21.9% | 16.6 µM (active) | 133% | 95.4% | inactive | inactive | inactive | 16.6 µM (active) | 13.2 µM (active) | 46.6% | – | – | – | –
COc1ccc(-c2ccc3c(N4CCOC[C@H]4C)nc(N4CCOC[C@H]4C)nc3n2)cc1CO | – | 15.5% | 19.8% | 10.7% | 6.01% | 9.32% | 7.68% | 0.0935 µM (active) | 11.3% | – | inactive | inactive | – | 0.0332 µM (active) | 0.0264 µM (active) | 13.1% | – | – | – | 0.0083 µM (active)
O=C1CCCC2=C1C(c1[nH]ncc1Cl)N=C(Nc1nc3ccccc3o1)N2 (stereo not drawn) | 6.89% (inactive) | 115% | 105% | 114% | 20.6% | 10.9% | 55.2% | 29.6 µM (active) | 73.8% | – | inactive | – | inactive | 10.5 µM (active) | – | 8.08% | – | – | – | –
CNC(=O)c1ccc(N2C(=S)N(c3ccc(C#N)c(C(F)(F)F)c3)C(=O)C2(C)C)cc1F | 12% (inactive) | 87.6% | 87.8% | 62.8% | 53.9% | 86.3% | 41.9% | 16.6 µM (active) | 185% | 112% | inactive | inactive | inactive | inactive | inactive | 53.7% | – | – | – | –
O=C(c1cc(Cc2n[nH]c(=O)c3ccccc23)ccc1F)N1CCN(C(=O)C2CC2)CC1 | 10.8% (inactive) | 88.8% and 97.4% | 97.9% and 99.7% | 57.9% and 59.4% | 23.5% | 92.7% | 35.9% | 16.6 µM (active) | 71.5% | 45.4% | inactive | inactive | 8.33 µM (active) | 10.5 µM (active) | – | – | – | – | – | –
COc1cc(Oc2ccnc3cc(OC)c(OC)cc23)ccc1NC(=O)NC(C)c1nccs1 (stereo not drawn) | – | 69.7% | 56.8% | 16.5% | 22.7% | 85.4% | 71.5% | – | 98.9% | 32.2% | inactive | – | – | – | – | 40.3% | – | – | – | 9.35 µM (active)
CCC(C)N(C)C(=O)c1cc2ccccc2c(-c2ccccc2Cl)n1 (stereo not drawn) | 24.9% (inactive) | 86.5% | 80.9% | 42% | 39% | 83.4% | 53.6% | 11.8 µM (active) | 95% | – | inactive | inactive | – | 23.5 µM (active) | inactive | 53.7% | inactive | – | – | –
